# From paper PMC7862700, “An all-to-all approach to the identification of sequence-specific readers for epigenetic DNA modifications on cytosine”
# Legend:
# Experiment in all cases: DAPPL (digital affinity profiling via proximity ligation, sequencing); 10 mM Tris-HCl pH 7.5, 50 mM NaCl, 1 mM DTT, 4% glycerol, room temperature, 30 min; GST-TFs on glutathione beads, 16-mer random dsDNA library, 0.1% formaldehyde crosslink after washing; high values mean tight binding
# FLI1 = molecular target: T1, FLI1 (Homo sapiens, UniProt Q01543 1-452); conditions: protein: recombinant; tags: N-terminal GST; dsDNA, one strand shown
# T1 sequence: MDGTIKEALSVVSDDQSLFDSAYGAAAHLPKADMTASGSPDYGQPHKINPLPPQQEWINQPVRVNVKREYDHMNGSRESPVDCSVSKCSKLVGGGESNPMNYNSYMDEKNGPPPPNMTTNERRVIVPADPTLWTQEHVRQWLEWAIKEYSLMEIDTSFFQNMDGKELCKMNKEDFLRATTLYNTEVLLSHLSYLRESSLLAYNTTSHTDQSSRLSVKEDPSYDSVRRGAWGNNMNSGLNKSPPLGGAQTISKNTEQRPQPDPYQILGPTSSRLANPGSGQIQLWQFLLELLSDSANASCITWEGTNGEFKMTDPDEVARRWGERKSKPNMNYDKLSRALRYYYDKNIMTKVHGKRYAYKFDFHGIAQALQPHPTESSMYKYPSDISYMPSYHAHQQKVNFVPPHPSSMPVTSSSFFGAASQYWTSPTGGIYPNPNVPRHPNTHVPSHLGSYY
# Summary of the method: (§1)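 Binding signal is defined as a hexamer's read frequency for one factor over its frequency for the tag-only sample. To obtain reads, GST-fused human transcription factors were expressed in yeast, captured on glutathione beads, barcoded with DNA and pooled with that sample. Pools met 200 nmole of a 16-mer random double-stranded DNA library in Tris/NaCl/DTT/glycerol buffer for 30 min at room temperature before washing, 0.1% formaldehyde crosslinking, proximity ligation (BsaI/T4 ligase, 1 h, 37 °C), PCR and Illumina NextSeq500 sequencing.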
# ELK1 = molecular target: T2, ELK1 (Homo sapiens, UniProt P19419 1-428); conditions: protein: recombinant; tags: N-terminal GST; dsDNA, one strand shown
# T2 sequence: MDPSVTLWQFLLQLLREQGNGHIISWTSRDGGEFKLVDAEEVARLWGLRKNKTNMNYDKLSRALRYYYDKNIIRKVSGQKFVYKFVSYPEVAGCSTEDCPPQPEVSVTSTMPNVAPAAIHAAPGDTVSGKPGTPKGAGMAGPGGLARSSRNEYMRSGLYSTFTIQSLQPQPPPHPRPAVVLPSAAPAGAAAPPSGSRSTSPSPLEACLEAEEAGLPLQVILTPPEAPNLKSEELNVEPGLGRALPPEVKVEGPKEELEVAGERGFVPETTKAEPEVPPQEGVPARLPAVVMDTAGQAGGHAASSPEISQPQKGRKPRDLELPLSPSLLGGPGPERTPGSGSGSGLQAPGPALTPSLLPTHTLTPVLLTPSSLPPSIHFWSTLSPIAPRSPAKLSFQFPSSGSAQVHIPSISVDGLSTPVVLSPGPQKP
# Summary of the method: as §1
# GABPA = molecular target: T3, GABPA (Homo sapiens, UniProt Q06546 1-454); conditions: protein: recombinant; tags: N-terminal GST; dsDNA, one strand shown
# T3 sequence: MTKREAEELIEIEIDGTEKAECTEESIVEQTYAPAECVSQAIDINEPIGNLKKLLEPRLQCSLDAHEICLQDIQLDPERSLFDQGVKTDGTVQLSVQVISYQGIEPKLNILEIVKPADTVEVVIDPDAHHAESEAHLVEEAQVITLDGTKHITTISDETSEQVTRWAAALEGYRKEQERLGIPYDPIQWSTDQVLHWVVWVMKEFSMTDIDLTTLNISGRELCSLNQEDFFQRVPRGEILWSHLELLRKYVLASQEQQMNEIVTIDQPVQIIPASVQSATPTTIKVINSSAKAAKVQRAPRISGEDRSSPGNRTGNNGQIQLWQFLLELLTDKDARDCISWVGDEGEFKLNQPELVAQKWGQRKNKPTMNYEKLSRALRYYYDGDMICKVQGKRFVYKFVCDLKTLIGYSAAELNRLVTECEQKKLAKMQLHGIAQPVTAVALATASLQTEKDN
# Summary of the method: as §1
# ERG = molecular target: T4, ERG (Homo sapiens, UniProt P11308 1-479); conditions: protein: recombinant; tags: N-terminal GST; dsDNA, one strand shown
# T4 sequence: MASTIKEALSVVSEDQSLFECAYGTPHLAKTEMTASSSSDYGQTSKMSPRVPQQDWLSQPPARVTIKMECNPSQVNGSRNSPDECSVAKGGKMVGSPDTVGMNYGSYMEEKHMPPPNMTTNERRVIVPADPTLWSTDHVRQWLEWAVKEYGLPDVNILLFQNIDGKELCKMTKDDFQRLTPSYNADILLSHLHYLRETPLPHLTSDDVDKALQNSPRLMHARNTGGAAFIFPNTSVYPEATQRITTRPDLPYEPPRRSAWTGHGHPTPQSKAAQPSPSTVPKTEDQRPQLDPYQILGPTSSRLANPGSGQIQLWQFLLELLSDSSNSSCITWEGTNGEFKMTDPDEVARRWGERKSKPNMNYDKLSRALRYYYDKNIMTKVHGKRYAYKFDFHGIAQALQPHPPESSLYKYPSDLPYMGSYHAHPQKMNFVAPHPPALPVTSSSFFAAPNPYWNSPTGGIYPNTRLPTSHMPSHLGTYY
# Summary of the method: as §1
# ELF1 = ELF1 (Homo sapiens, UniProt P32519 1-619); conditions: protein: recombinant; tags: N-terminal GST; dsDNA, one strand shown
# Summary of the method: as §1
# EHF = molecular target: T5, EHF (Homo sapiens, UniProt Q9NZC4 1-300); conditions: protein: recombinant; tags: N-terminal GST; dsDNA, one strand shown
# T5 sequence: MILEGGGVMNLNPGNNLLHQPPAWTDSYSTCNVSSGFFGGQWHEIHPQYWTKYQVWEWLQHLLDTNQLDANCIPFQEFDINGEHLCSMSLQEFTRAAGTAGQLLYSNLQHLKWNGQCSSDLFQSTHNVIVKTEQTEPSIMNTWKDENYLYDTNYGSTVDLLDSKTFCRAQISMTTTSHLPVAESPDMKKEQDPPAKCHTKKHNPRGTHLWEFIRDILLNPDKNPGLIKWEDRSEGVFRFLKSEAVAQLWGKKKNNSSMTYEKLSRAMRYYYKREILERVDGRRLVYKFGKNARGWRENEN
# Summary of the method: as §1
# SPI1 = SPI1 (Homo sapiens, UniProt P17947 1-270); conditions: protein: recombinant; tags: N-terminal GST; dsDNA, one strand shown
# Summary of the method: as §1
# SPIB = SPIB (Homo sapiens, UniProt Q01892 1-262); conditions: protein: recombinant; tags: N-terminal GST; dsDNA, one strand shown
# Summary of the method: as §1
# ELK3 = molecular target: T6, ELK3 (Homo sapiens, UniProt P41970 1-407); conditions: protein: recombinant; tags: N-terminal GST; dsDNA, one strand shown
# T6 sequence: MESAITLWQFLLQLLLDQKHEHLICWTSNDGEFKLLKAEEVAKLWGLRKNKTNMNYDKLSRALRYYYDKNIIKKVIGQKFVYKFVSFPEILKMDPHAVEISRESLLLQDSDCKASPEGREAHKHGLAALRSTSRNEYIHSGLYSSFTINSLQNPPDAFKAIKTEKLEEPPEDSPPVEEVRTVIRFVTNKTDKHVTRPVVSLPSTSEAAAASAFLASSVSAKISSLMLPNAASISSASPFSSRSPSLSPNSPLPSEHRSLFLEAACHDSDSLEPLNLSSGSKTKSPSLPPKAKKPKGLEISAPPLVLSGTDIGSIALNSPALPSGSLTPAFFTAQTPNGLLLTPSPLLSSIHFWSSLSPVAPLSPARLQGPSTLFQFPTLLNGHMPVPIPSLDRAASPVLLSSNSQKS
# Summary of the method: as §1
# FEV = molecular target: T7, FEV (Homo sapiens, UniProt Q99581 1-238); conditions: protein: recombinant; tags: N-terminal GST; dsDNA, one strand shown
# T7 sequence: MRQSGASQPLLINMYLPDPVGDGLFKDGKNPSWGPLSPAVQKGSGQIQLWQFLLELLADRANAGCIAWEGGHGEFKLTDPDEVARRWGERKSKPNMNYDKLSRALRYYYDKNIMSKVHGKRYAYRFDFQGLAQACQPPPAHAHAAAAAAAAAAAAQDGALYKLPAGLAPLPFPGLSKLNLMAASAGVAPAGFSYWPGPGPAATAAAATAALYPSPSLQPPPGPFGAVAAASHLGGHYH
# Summary of the method: as §1
# ETV5 = ETV5 (Homo sapiens, UniProt P41161 1-510); conditions: protein: recombinant; tags: N-terminal GST; dsDNA, one strand shown
# Summary of the method: as §1
# HSF1 = HSF1 (Homo sapiens, UniProt Q00613 1-529); conditions: protein: recombinant; tags: N-terminal GST; chain copies: 3; dsDNA, one strand shown
# Summary of the method: as §1
# SPIC = molecular target: T8, SPIC (Homo sapiens, UniProt Q8N5J4 1-248); conditions: protein: recombinant; tags: N-terminal GST; dsDNA, one strand shown
# T8 sequence: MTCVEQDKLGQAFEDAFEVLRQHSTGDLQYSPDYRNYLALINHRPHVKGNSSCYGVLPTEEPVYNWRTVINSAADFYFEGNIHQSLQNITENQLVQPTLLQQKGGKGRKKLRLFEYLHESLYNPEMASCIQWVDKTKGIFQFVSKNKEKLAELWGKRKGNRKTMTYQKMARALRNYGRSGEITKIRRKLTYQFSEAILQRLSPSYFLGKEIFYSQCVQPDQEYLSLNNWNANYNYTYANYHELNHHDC
# Summary of the method: as §1
# ELF4 = ELF4 (Homo sapiens, UniProt Q99607 1-663); conditions: protein: recombinant; tags: N-terminal GST; dsDNA, one strand shown
# Summary of the method: as §1
# ELK4 = molecular target: T9, ELK4 (Homo sapiens, UniProt P28324-2 1-405); conditions: protein: recombinant; tags: N-terminal GST; dsDNA, one strand shown
# T9 sequence: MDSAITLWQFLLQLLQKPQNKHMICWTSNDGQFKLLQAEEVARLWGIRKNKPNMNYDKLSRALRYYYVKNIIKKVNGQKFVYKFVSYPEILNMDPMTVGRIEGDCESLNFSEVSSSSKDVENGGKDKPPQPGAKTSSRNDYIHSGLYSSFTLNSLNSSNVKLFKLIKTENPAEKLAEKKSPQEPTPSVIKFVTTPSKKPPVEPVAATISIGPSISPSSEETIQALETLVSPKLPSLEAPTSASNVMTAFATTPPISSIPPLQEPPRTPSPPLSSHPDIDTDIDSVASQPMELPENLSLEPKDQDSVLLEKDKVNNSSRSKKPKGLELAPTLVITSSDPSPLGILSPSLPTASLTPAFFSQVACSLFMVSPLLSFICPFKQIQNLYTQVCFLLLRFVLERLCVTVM
# Summary of the method: as §1
# ETV2 = molecular target: T10, ETV2 (Homo sapiens, UniProt O00321 1-342); conditions: protein: recombinant; tags: N-terminal GST; dsDNA, one strand shown
# T10 sequence: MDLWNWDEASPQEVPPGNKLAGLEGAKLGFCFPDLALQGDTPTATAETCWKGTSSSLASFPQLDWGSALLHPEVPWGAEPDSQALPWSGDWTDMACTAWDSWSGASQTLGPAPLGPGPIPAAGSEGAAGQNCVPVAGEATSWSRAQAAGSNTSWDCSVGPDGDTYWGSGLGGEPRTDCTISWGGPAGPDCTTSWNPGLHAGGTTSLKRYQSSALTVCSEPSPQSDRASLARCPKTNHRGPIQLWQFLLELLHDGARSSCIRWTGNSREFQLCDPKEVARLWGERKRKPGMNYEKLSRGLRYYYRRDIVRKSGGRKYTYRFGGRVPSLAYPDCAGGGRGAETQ
# Summary of the method: as §1
# ELF3 = molecular target: T11, ELF3 (Homo sapiens, UniProt P78545 1-371); conditions: protein: recombinant; tags: N-terminal GST; dsDNA, one strand shown
# T11 sequence: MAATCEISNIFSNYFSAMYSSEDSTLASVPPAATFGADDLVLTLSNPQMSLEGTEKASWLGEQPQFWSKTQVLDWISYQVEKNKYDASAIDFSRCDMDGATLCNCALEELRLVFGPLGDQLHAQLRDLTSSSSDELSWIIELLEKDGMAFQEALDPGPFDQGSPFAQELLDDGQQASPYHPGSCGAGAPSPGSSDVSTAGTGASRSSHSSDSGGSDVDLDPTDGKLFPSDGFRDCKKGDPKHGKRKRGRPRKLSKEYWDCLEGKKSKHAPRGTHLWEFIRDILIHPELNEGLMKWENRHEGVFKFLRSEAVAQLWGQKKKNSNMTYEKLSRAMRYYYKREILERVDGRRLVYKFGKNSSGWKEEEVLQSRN
# Summary of the method: as §1
# CRX = CRX (Homo sapiens, UniProt O43186 1-299); conditions: protein: recombinant; tags: N-terminal GST; dsDNA, one strand shown
# Summary of the method: as §1
# ETV1 = ETV1 (Homo sapiens, UniProt P50549 1-477); conditions: protein: recombinant; tags: N-terminal GST; dsDNA, one strand shown
# Summary of the method: as §1
# Chain of ELF4 (Q99607 whole entry): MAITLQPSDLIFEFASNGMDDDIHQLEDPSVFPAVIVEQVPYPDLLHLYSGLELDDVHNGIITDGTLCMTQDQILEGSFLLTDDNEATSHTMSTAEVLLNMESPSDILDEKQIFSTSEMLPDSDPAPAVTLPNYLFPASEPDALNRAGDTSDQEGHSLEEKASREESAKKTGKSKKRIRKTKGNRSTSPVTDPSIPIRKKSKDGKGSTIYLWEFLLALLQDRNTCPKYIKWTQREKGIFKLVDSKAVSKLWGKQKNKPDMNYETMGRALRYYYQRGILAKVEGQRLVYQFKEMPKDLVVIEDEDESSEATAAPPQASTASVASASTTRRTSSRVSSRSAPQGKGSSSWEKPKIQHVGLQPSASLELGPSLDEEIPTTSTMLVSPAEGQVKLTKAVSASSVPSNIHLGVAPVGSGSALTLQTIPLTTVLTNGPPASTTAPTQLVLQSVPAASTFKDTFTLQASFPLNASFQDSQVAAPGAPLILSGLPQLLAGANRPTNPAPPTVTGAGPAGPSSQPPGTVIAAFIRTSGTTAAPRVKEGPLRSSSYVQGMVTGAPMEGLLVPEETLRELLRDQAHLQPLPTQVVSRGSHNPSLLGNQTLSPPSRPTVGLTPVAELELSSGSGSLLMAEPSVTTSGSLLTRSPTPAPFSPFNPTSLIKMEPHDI
# Chain of ETV5 (P41161 whole entry): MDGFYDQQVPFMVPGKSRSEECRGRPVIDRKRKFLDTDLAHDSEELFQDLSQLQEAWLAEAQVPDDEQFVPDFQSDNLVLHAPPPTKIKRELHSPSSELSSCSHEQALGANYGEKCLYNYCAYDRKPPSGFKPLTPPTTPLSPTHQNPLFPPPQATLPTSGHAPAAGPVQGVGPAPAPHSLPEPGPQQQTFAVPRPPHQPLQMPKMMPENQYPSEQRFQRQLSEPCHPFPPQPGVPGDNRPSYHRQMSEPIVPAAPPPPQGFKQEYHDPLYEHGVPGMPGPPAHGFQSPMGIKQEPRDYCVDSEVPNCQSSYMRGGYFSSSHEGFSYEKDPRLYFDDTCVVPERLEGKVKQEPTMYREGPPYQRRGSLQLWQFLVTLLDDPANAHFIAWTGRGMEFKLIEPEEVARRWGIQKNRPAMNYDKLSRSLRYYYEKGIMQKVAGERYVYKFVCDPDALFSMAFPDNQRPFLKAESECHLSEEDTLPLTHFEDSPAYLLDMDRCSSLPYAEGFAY
# Chain of SPIB (Q01892 whole entry): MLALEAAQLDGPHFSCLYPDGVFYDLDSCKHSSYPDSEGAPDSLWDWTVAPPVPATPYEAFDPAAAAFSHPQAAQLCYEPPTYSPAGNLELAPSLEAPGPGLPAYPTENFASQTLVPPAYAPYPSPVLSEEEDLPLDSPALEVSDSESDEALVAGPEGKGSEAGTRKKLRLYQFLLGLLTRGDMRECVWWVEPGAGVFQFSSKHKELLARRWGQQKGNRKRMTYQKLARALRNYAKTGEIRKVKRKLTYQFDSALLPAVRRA
# Chain of ELF1 (P32519 whole entry): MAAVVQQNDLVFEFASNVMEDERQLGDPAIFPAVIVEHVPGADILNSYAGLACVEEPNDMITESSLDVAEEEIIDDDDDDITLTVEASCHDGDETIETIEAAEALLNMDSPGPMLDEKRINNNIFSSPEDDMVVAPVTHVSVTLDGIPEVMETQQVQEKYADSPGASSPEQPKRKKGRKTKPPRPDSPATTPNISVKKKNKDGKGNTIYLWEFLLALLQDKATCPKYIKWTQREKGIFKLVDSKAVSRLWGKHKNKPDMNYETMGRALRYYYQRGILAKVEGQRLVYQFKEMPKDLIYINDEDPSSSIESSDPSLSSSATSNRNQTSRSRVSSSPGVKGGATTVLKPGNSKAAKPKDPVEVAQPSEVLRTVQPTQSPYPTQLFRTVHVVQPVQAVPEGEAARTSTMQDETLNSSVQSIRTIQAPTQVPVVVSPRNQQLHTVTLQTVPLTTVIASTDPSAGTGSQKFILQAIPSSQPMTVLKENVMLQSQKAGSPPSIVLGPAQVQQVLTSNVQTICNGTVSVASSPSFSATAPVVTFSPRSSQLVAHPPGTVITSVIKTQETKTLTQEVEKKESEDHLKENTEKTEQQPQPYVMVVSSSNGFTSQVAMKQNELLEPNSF
# Chain of HSF1 (Q00613 whole entry): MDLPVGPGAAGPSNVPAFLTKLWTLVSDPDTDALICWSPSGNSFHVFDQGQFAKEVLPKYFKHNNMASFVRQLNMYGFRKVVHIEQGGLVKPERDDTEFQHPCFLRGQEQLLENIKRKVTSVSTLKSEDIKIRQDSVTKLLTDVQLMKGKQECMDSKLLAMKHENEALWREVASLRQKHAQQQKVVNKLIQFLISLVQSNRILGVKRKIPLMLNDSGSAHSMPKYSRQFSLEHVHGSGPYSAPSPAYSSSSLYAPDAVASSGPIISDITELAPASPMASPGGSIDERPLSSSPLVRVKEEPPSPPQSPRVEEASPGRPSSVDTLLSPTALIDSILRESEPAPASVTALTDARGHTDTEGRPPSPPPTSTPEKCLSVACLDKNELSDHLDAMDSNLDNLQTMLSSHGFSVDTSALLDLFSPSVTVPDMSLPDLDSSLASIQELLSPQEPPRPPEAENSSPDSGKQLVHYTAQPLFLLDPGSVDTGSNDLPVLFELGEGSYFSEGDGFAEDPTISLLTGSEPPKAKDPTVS
# Chain of CRX (O43186 whole entry): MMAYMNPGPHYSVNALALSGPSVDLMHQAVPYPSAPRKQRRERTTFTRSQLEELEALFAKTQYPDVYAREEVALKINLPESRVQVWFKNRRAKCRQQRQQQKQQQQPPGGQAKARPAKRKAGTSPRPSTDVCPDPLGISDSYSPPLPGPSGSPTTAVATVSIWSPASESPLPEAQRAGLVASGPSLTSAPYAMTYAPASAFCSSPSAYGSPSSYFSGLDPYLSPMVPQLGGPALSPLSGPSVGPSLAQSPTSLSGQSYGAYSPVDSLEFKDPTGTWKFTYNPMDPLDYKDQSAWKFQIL
# Chain of ETV1 (P50549 whole entry): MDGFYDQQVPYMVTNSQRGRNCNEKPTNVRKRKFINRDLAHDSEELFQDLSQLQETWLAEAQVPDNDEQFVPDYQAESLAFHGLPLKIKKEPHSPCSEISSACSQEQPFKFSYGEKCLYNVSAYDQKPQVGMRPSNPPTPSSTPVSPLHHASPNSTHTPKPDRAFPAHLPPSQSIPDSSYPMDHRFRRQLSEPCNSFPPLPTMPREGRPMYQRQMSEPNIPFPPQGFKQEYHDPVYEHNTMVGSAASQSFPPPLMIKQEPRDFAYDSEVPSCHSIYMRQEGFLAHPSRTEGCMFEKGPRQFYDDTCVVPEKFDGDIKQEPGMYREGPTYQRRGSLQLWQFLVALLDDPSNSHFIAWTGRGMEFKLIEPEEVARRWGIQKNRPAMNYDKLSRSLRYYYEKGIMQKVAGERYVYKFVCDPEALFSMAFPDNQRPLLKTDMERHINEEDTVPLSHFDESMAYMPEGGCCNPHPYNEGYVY
sequence,measurement,setting,value
TCTCGA,binding signal,FLI1,"1.35 fold enrichment (6-mer frequency, TF over GST control)"
same,binding signal,ELK1,"1.34 fold enrichment (6-mer frequency, TF over GST control)"
same,binding signal,GABPA,"1.42 fold enrichment (6-mer frequency, TF over GST control)"
same,binding signal,ERG,"1.38 fold enrichment (6-mer frequency, TF over GST control)"
same,binding signal,ELF1,"1.41 fold enrichment (6-mer frequency, TF over GST control)"
same,binding signal,EHF,"1.37 fold enrichment (6-mer frequency, TF over GST control)"
same,binding signal,SPI1,"1.36 fold enrichment (6-mer frequency, TF over GST control)"
same,binding signal,SPIB,"1.43 fold enrichment (6-mer frequency, TF over GST control)"
same,binding signal,ELK3,"1.31 fold enrichment (6-mer frequency, TF over GST control)"
same,binding signal,FEV,"1.23 fold enrichment (6-mer frequency, TF over GST control)"
same,binding signal,ETV5,"1.4 fold enrichment (6-mer frequency, TF over GST control)"
same,binding signal,HSF1,"5.05 fold enrichment (6-mer frequency, TF over GST control)"
same,binding signal,SPIC,"1.35 fold enrichment (6-mer frequency, TF over GST control)"
same,binding signal,ELF4,"1.51 fold enrichment (6-mer frequency, TF over GST control)"
same,binding signal,ELK4,"1.46 fold enrichment (6-mer frequency, TF over GST control)"
same,binding signal,ETV2,"1.27 fold enrichment (6-mer frequency, TF over GST control)"
same,binding signal,ELF3,"1.35 fold enrichment (6-mer frequency, TF over GST control)"
same,binding signal,CRX,"2.28 fold enrichment (6-mer frequency, TF over GST control)"
same,binding signal,ETV1,"1.47 fold enrichment (6-mer frequency, TF over GST control)"
